Experimental data published in PubChem BioAssay AID1159580 (chemical genetic matrix, 2015).
“And” between values parts separate entries of the source, which are not always exact repeats. Equal values may be shown once. Screen size: about 5,500 compounds; about 2,000 (36%) were called active. Not shown: some 18% with an inconclusive outcome. Rule as the data show it: active = normalized growth mostly below about 0.91 (no sharp cut-off); inconclusive = no clear call, values can overlap the other calls; inactive = mostly above about 0.92. This is one part of the list.

Experiment: chemical genetic growth profiling, strain panel (AID 1159580);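 also: tested at 20 µM; growth read once vehicle control cultures reached saturation at 30 °C; 1 = growth at the plate median or of vehicle wells; lower values mean less growth of the strain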
Details: S. cerevisiae deletion strains, growth OD

Measured: normalized growth

CC(C)c1c(O)c(-c2cc3c(c(C(C)C)c2O)CCC2C(C)(C)CCC[C@]32C)cc2c1CCC1C(C)(C)CCC[C@]21C (stereo partly specified)
inactive: locus YAL013W, strain DEP1, hits give low values 1.01 | locus YAL021C, strain ccr4, hits give low values 0.987 | locus YAL026C, strain drs2, hits give low values 0.988 | locus YAL030W, strain snc1, hits give low values 0.996 | locus YBL061C, strain skt5, hits give low values 0.991 | locus YBR009C, strain hhf1, hits give low values 1.02 | locus YBR021W, strain FUR4, hits give low values 1.03 | locus YBR023C, strain chs3, hits give low values 0.992 | locus YBR171W, strain sec66, hits give low values 0.976 | locus YBR229C, strain ROT2, hits give low values 1.02 | locus YBR231C, strain swc5, hits give low values 0.99 | locus YBR279W, strain paf1, hits give low values 0.99 | locus YCL011C, strain gbp2, hits give low values 0.983 | locus YCL016C, strain dcc1, hits give low values 0.976 | locus YCL029C, strain bik1, hits give low values 1.02 | locus YCL061C, strain MRC1, hits give low values 0.982 | locus YCL069W, strain vba3, hits give low values 0.998 | locus YCR088W, strain abp1, hits give low values 1 | locus YDL005C, strain med2, hits give low values 0.964 | locus YDL035C, strain GPR1, hits give low values 1.02 | locus YDL040C, strain nat1, hits give low values 0.991 | locus YDL074C, strain BRE1, hits give low values 1.02 | locus YDL101C, strain DUN1, hits give low values 1.01 | locus YDL134C, strain PPH21, hits give low values 1.01 | locus YDL185W, strain tfp1, hits give low values 1.04 | locus YDL192W, strain arf1, hits give low values 1.03 | locus YDR001C, strain nth1, hits give low values 0.984 | locus YDR069C, strain doa4, hits give low values 0.982 | locus YDR101C, strain arx1, hits give low values 1.01 | locus YDR137W, strain rgp1, hits give low values 0.982 | locus YDR150W, strain NUM1, hits give low values 1.02 | locus YDR159W, strain sac3, hits give low values 0.986 | locus YDR162C, strain NBP2, hits give low values 1.02 | locus YDR195W, strain ref2 0.938 | locus YDR297W, strain sur2, hits give low values 0.985 | locus YDR318W, strain mcm21, hits give low values 1.02 | locus YDR334W, strain swr1, hits give low values 0.972 | locus YDR335W, strain msn5, hits give low values 0.986 | locus YDR388W, hits give low values 1.01 | locus YDR392W, strain spt3, hits give low values 0.982 | locus YDR502C, strain sam2, hits give low values 1.01 | locus YEL003W, strain gim4, hits give low values 0.995 | locus YEL037C, strain rad23, hits give low values 0.99 | locus YEL061C, strain CIN8 (second series), hits give low values 0.993 | locus YEL061C, strain CIN8, hits give low values 1.01 | locus YER015W, strain faa2, hits give low values 0.985 | locus YER016W, strain bim1, hits give low values 0.972 | locus YER110C, hits give low values 1.02 | locus YER111C, strain swi4, hits give low values 0.992 | locus YER155C, strain BEM2 (second series), hits give low values 0.992 | locus YER155C, strain BEM2, hits give low values 1.01 | locus YER167W, strain BCK2, hits give low values 1.03 | locus YFR010W, strain ubp6, hits give low values 1.01 | locus YGL078C, strain dbp3, hits give low values 1.01 | locus YGL086W, strain mad1, hits give low values 1.02 | locus YGL167C, strain pmr1, hits give low values 0.993 | locus YGL173C, strain kem1, hits give low values 0.972 | locus YGL227W, strain vid30, hits give low values 0.982 | locus YGL240W, strain doc1, hits give low values 0.988 | locus YGL248W, strain PDE1, hits give low values 1.02 | locus YGL253W, strain hxk2, hits give low values 0.985 | locus YGR078C, strain PAC10, hits give low values 1.01 | locus YGR135W, strain pre9, hits give low values 1.01 | locus YGR229C, strain SMI1, hits give low values 1.01 | locus YGR252W, strain gcn5, hits give low values 1.06 | locus YHR013C, strain ard1, hits give low values 0.947 | locus YHR027C, strain rpn1, hits give low values 0.985 | locus YHR030C, strain SLT2, hits give low values 1.01 and 0.972 | locus YHR079C, strain IRE1 (second series), hits give low values 1.01 | locus YHR079C, strain IRE1, hits give low values 0.965 | locus YHR094C, strain hxt1, hits give low values 1.02 | locus YHR129C, strain ARP1, hits give low values 1 | locus YHR142W, strain chs7, hits give low values 0.986 | locus YHR200W, strain rpn10, hits give low values 1.02 | locus YIL066C, strain RNR3, hits give low values 1.02 | locus YIL073C, strain SPO22, hits give low values 1.08 | locus YIL125W, strain kgd1, hits give low values 1.02 | locus YIR030C, strain dcg1, hits give low values 1.01 | locus YJL092W, strain hpr5, hits give low values 0.979 | locus YJL095W, strain BCK1 (second series), hits give low values 0.997 | locus YJL095W, strain BCK1, hits give low values 1.01 and 1 | locus YJL115W, strain asf1, hits give low values 0.956 | locus YJL129C, strain trk1, hits give low values 0.988 | locus YJL134W, strain LCB3, hits give low values 1.01 | locus YJL154C, strain vps35, hits give low values 0.985 | locus YJL164C, strain tpk1, hits give low values 0.994 | locus YJL166W, strain qcr8, hits give low values 0.997 | locus YJL168C, strain set2, hits give low values 1.02 | locus YJL187C, strain SWE1 (second series), hits give low values 1.01 | locus YJR043C, strain POL32, hits give low values 1.03 | locus YJR066W, strain TOR1, hits give low values 0.945
